This passage reports growth results from PubChem BioAssay (NCI).

Common to all, as to assay: NCI-60 one-dose screen, 48 h (100 = growth as untreated, 0 = no growth, -100 = all killed)
In one assay the test system is RPMI-8226 leukemia. Conditions: 10 µM unless noted.
In another assay the test system is OVCAR-8 ovarian. Conditions: 10 µM unless noted.
The next assay concerns OVCAR-5 ovarian. Conditions: 10 µM unless noted.
In another assay the test system is OVCAR-4 ovarian. Conditions: 10 µM unless noted.
The test system of a further assay is SK-OV-3 ovarian. Conditions: 10 µM unless noted.
The next assay has as its system OVCAR-3 ovarian. Conditions: 10 µM unless noted.
The next assay has as its system HS 578T breast. Conditions: 10 µM unless noted.
Another assay concerns NCI/ADR-RES ovarian. Conditions: 10 µM unless noted.
Another assay has as its system T-47D breast. Conditions: 10 µM unless noted.
The next assay deals with BT-549 breast. Conditions: 10 µM unless noted.
Another assay concerns MDA-MB-435 melanoma. Conditions: 10 µM unless noted.
A further assay concerns SW-620 colon. Conditions: 10 µM unless noted.
For the next assay, the system named is MCF7 breast. Conditions: 10 µM.
The next assay concerns HCT-116 colon. Conditions: 10 µM unless noted.
The test system of a further assay is HCC-2998 colon. Conditions: 10 µM unless noted.
In the next assay the test system is KM12 colon. Conditions: 10 µM unless noted.
A further assay concerns IGROV1 ovarian. Conditions: 10 µM unless noted.

The panel holds about 83,000 compounds, 20% with a hit somewhere; the sample as a whole holds those more often.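 The test compound was applied at a single concentration to cells in 96-well plates for 48 hours, and percent growth was recorded.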 Values without a mark were called inactive. Active and inactive are the calls of the source. How the source made its calls: active means growth percent below 10; inactive means the rest.

Take `O=C(NC1CCCCC1)C(c1cccs1)N(CCc1ccccc1)C(=O)c1ccco1` (stereo not drawn): the growth in the assay with RPMI-8226 leukemia is 79.7%; in the assay on OVCAR-8 ovarian it was 88.2%; in the assay with OVCAR-5 ovarian, 87.1%; in the assay with OVCAR-4 ovarian, 95.9%; in the assay with SK-OV-3 ovarian, 89.6%; in the assay on OVCAR-3 ovarian, 96.6%. Also, the growth in the assay with HS 578T breast is 93.8%; with NCI/ADR-RES ovarian, 94.3%; in the assay with T-47D breast, 85.1%; in the assay on BT-549 breast, 103%; in the assay on MDA-MB-435 melanoma, 104%; in the assay on SW-620 colon, 96.1%. The growth was 88.3% in the assay with MCF7 breast, 82.9% with HCT-116 colon, 105% with HCC-2998 colon and 98% with KM12 colon.

As to `COc1ccc(C2C3=C(COC3=O)N(CCO)c3cc4c(cc32)CCC4)cc1` (stereo not drawn), the growth in the assay with RPMI-8226 leukemia is 86.8%; in the assay on OVCAR-8 ovarian, 58.4%; in the assay with OVCAR-5 ovarian it was 96.2%; in the assay with OVCAR-4 ovarian, 75.9%; in the assay on SK-OV-3 ovarian, 57.3%; with IGROV1 ovarian, 51.8%. The growth is 0.832% (active) in the assay with OVCAR-3 ovarian; 69.7% in the assay on HS 578T breast; 31.5% with T-47D breast; 38.4% with BT-549 breast; 0.306% (active) in the assay with MDA-MB-435 melanoma; 31.5% in the assay with SW-620 colon. Also, the growth in the assay on HCT-116 colon is 33.5%; with KM12 colon, 21.2%.

On to `Cc1ccc2[nH]c(=O)cc(-n3nncc3Cn3c4ccccc4c4ccccc43)c2c1`, for which the growth was 109% in the assay on RPMI-8226 leukemia; 94.9% with OVCAR-8 ovarian; 104% in the assay on OVCAR-5 ovarian; 98.7% with OVCAR-4 ovarian; 91.4% in the assay on SK-OV-3 ovarian; 101% in the assay with OVCAR-3 ovarian. Also, the growth is 88.4% in the assay on HS 578T breast; 99.5% in the assay on NCI/ADR-RES ovarian; 106% with T-47D breast; 96.6% in the assay with BT-549 breast; 100% in the assay on MDA-MB-435 melanoma; 97.9% in the assay with SW-620 colon. For the same molecule, the growth in the assay with MCF7 breast was 99.5%; in the assay on HCT-116 colon, 97.8%; with HCC-2998 colon, 101%; in the assay with KM12 colon it was 103%.

In the case of `COc1ccc(-c2nsc3c2NC(=O)CC3c2ccsc2)cc1` (stereo not drawn), the growth in the assay with RPMI-8226 leukemia was 21.5%; in the assay on OVCAR-8 ovarian, 30.7%; in the assay with OVCAR-5 ovarian, 33%; in the assay on OVCAR-4 ovarian, 31.1%; in the assay on SK-OV-3 ovarian it was -4.77% (active); in the assay with IGROV1 ovarian, 15.7%. Further, the growth with HS 578T breast is 32.5%; with NCI/ADR-RES ovarian, 22.2%; in the assay with T-47D breast, 62.7%; in the assay with BT-549 breast, 12.1%; in the assay on MDA-MB-435 melanoma, -44% (active); with SW-620 colon it was 28.3%. Further, the results for the growth in the assay on MCF7 breast, in the assay on HCT-116 colon and in the assay on KM12 colon were 16.7%, 10.8% and 8.01% (active), respectively.

In the case of `Cn1c2c(c(=O)[nH]c1=O)NC1=C(C(=O)c3ccccc31)C1(C=C(O)c3ccccc31)N2` (stereo not drawn), the growth in the assay with RPMI-8226 leukemia is 105%; with OVCAR-8 ovarian, 107%; with OVCAR-5 ovarian it was 111%; in the assay on OVCAR-4 ovarian, 71.3%; in the assay with SK-OV-3 ovarian, 111%; with IGROV1 ovarian it was 95.5%. Besides, the growth in the assay on HS 578T breast was 110%; in the assay on NCI/ADR-RES ovarian, 117%; in the assay with T-47D breast, 108%; in the assay with BT-549 breast, 180%; with MDA-MB-435 melanoma, 117%; in the assay with SW-620 colon it was 123%. Also, the growth is 91% with MCF7 breast, 96.5% in the assay with HCT-116 colon, 130% in the assay on HCC-2998 colon and 104% in the assay with KM12 colon.

In the case of `COc1ccc(C2c3ccc4ccccc4c3Oc3ncn(CCCn4ccnc4)c(=N)c32)cc1OC` (stereo not drawn), the growth in the assay on RPMI-8226 leukemia was 36.1%; in the assay on OVCAR-8 ovarian, 67.8%; in the assay on OVCAR-5 ovarian, 67.5%; in the assay with OVCAR-4 ovarian it was 58.9%; in the assay on SK-OV-3 ovarian it was 76.1%; with IGROV1 ovarian, 72.8%. The growth in the assay on HS 578T breast is 83.9%; in the assay with NCI/ADR-RES ovarian, 67.8%; in the assay on T-47D breast, 72.4%; in the assay with BT-549 breast, 69.9%; in the assay with MDA-MB-435 melanoma it was 64.5%; in the assay with SW-620 colon it was 64.4%. Further, the growth in the assay with MCF7 breast was 51.8%; with HCT-116 colon, 28.8%; with KM12 colon, 84.2%.

Take `COC(=O)/C(=C\c1c(C)[nH]c2ccccc12)S(=O)(=O)c1ccccc1`: the growth is -45.8% (active) in the assay with RPMI-8226 leukemia; 4.29% (active) in the assay on OVCAR-8 ovarian; 33.6% with OVCAR-5 ovarian; 53% in the assay on OVCAR-4 ovarian; 22.6% with SK-OV-3 ovarian; -19.8% (active) in the assay with OVCAR-3 ovarian. In addition, the growth with HS 578T breast was -29.7% (active); in the assay with NCI/ADR-RES ovarian it was 4.6% (active); in the assay on T-47D breast, 17.8%; with BT-549 breast, 29.8%; in the assay on MDA-MB-435 melanoma, 13.9%; in the assay on SW-620 colon it was 30.4%. For the same molecule, the growth with MCF7 breast is 6.71% (active); with HCT-116 colon, 29.5%; in the assay with KM12 colon, -13.2% (active).

`CCN1C(=O)N(CC)C2Nn3c(s/c(=C4\C(=O)N(C(C)C)c5ccccc54)c3=O)=NC21` (stereo not drawn): the growth in the assay on RPMI-8226 leukemia was 23.3%; in the assay with OVCAR-8 ovarian it was 39.9%; in the assay with OVCAR-5 ovarian, 64%; with OVCAR-4 ovarian, 35.2%; with SK-OV-3 ovarian, 35.5%; in the assay with OVCAR-3 ovarian, 19.4%. The growth with HS 578T breast is 60.1%; in the assay on NCI/ADR-RES ovarian it was 7.07% (active); with T-47D breast it was 27.9%; in the assay on BT-549 breast it was 27.7%; in the assay with MDA-MB-435 melanoma, 1.02% (active); in the assay with SW-620 colon, 32.4%. For the same molecule, the growth was 9% (active) in the assay on MCF7 breast, 6.5% (active) with HCT-116 colon, 34.6% with HCC-2998 colon and 28.5% with KM12 colon.

For the molecule `COc1cc(C(=O)NN=C2c3ccccc3-c3ccccc32)cc(OC)c1OC`, the growth was 23% with RPMI-8226 leukemia; 34.5% in the assay on OVCAR-8 ovarian; 63.4% with OVCAR-5 ovarian; 55.5% in the assay on OVCAR-4 ovarian; 22.9% in the assay on SK-OV-3 ovarian; -1.71% (active) with OVCAR-3 ovarian. Moreover, the growth in the assay on HS 578T breast is 50.6%; in the assay on NCI/ADR-RES ovarian, 23.3%; in the assay on T-47D breast, 37.8%; in the assay on BT-549 breast, 43.3%; in the assay on MDA-MB-435 melanoma, -22.6% (active); in the assay on SW-620 colon it was 19.5%. Besides, the growth was 11.9% in the assay with MCF7 breast, 20.4% in the assay on HCT-116 colon and 29.3% with KM12 colon.

Regarding `CCN1CCN(C(=S)SCC(=O)Nc2nc3ccc(C)cc3s2)CC1`, the growth in the assay with RPMI-8226 leukemia is 94.7%; in the assay on OVCAR-8 ovarian it was 91.9%; in the assay on OVCAR-5 ovarian it was 95.3%; in the assay with OVCAR-4 ovarian, 86.2%; in the assay on SK-OV-3 ovarian, 102%; with IGROV1 ovarian, 72%. Further, the growth in the assay on HS 578T breast is 112%; in the assay on NCI/ADR-RES ovarian, 103%; with T-47D breast, 87.8%; with BT-549 breast, 108%; in the assay with MDA-MB-435 melanoma, 116%; in the assay on SW-620 colon, 109%. Further, the growth in the assay with MCF7 breast is 105%; in the assay with HCT-116 colon, 94.7%; with KM12 colon it was 108%.
